Compound activity as filed in PubChem.
An excerpt weighted towards active compounds, which were near 9.2% of everything screened.
FLuc counter: counter-screen for miR-21 project: firefly luciferase inhibitors or activators; purified FLuc, Km substrates, luminescence inhibition; Potency, µM (doses to about 57.5 µM), most hits filed as inhibitors; 6.9% of 360,000 active; AID 588342; also: nearly all actives have a fitted effect of over 55% in size
Target sequence (P08659 whole entry, looked up): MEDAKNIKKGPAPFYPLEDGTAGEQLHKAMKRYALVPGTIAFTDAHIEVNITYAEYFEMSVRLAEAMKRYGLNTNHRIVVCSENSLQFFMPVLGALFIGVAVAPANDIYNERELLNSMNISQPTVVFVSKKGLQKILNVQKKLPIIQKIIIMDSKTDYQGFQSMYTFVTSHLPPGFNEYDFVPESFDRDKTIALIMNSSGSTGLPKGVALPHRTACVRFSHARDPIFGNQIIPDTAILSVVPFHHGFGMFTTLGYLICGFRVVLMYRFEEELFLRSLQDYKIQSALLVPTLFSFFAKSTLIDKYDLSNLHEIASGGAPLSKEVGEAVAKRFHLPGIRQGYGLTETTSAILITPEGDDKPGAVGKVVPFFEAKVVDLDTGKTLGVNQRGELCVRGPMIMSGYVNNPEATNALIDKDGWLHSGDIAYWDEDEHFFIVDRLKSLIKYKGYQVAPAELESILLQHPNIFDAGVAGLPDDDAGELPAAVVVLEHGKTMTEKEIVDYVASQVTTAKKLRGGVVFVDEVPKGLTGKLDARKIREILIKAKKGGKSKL
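Purified P. pyralis luciferase, 10 nM final, with Km-level 10 uM D-luciferin and 10 uM ATP in 50 mM Tris acetate pH 7.5, 10 mM Mg acetate, 0.01% Tween-20, 0.05% BSA; 6-point qHTS titration about 60 µM downward; luminescence read.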
Rab9 prom act: activators of Rab9 promoter | Huh7 Rab9 promoter-luciferase reporter, luminescence, 24 h | Potency, µM (doses to about 9.22 µM), hits mostly activators | 2.8% of 320,000 active | AID 485297; also: nearly all actives have a fitted effect of over 60% in size
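Cell-based reporter: Huh7 stable for Rab9 promoter-driven luciferase, plated in reduced-serum medium with 10% FBS at 1500 cells/well, compound-treated 24 h at 37 °C, luminescence read after 10 min reagent.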
ELG1 DNA repair: ELG1-dependent DNA repair inhibition | 2.3% of 330,000 active | AID 504467 | Potency, µM (series often up to 46.1 µM), usual class: inhibitors | HEK293T ELG1-luciferase reporter, luminescence, 16 h; DNA damage induced by 5-fluorouridine; also: nearly all actives have a fitted effect of over 55% in size
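HEK293T cells expressing luciferase-tagged ELG1 (2,000/well) received 5-Fluorouridine plus compound or DMSO for 16 hr at 37 °C. Luciferase was read by ONE-Glo luminescence after 30 min at room temperature.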
ELG1 genotox: genotoxicity induction in ELG1-luciferase HEK293T cells. 1.3% of 330,000 active. Potency, µM (titrated, usually from 46 µM), actives largely listed as activators. AID 504466. HEK293T ELG1-luciferase reporter, luminescence, 16 h; also: nearly all actives have a fitted effect of over 60% in size
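Cells (2,000/well) expressing the ELG1-luciferase fusion are dosed by pin tool and kept 16 hr at 37 °C, 5% CO2. Signal comes from ONE-Glo luciferase reagent after 30 min at room temperature.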
SMN2 splice up: increases expression of the SMN2 splice variant. HEK293 SMN2-luciferase splicing reporter, luminescence, 30-36 h. Potency, µM (doses to about 46.1 µM), actives largely listed as activators. 2.8% of 210,000 active; also: nearly all actives have a fitted effect of over 55% in size
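HEK293 cells carry an SMN2 […]–luciferase reporter in which exon 7 inclusion puts luciferase in frame. Cells were plated 10-12 h before compound addition, then incubated 30-36 h at 37C. ONE-Glo luminescence was read; sodium butyrate at 4.5 mM final served as control.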
NPC1 prom act: activators of NPC1 promoter; Huh7 NPC1 promoter luciferase reporter, 24 h; Potency, µM (series often up to 9.22 µM), most hits filed as activators; AID 485313; 2.4% of 320,000 active; also: nearly all actives have a fitted effect of over 60% in size
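Stably transfected Huh7 (NPC1 promoter→luciferase), 1500 cells/well in Opti-MEM + 10% FBS, 2 h settle, then compound 24 h at 37 °C. Luminescence after 10 min with Amplite reagent.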
A number is an active result; [ ] = another dose, or the depositor's remark. Calls follow the shape of the dose curve; as a rule, active = well fitted curve in the direction sought with a large enough effect; inconclusive = small, poorly fitted or top-dose-only effect, or another doubt; inactive = no such curve, though single readings can be large; an effect the other way counts as inactive or inconclusive.

How did CCCCC(=O)N/C(N)=N/c1nc2ccccc2o1 do in these assays?
FLuc counter: 3.01µM; Rab9 prom act: 1.78µM; ELG1 DNA repair: inconclusive; ELG1 genotox: inconclusive; NPC1 prom act: 1.26µM

What do the screens show for `CCCCNC(=O)Cn1c(=O)c2c(ncn2CCC(C)C)n(Cc2ccccc2)c1=O`?
FLuc counter: inactive; Rab9 prom act: inactive; ELG1 DNA repair: inactive; ELG1 genotox: inactive; NPC1 prom act: inactive

Results for CC1CCc2c(C(=O)Nc3cccc(-c4nn[nH]n4)c3)csc2C1 (stereo not given) ?
FLuc counter: 2.69µM; Rab9 prom act: inconclusive; ELG1 DNA repair: inconclusive; ELG1 genotox: inconclusive; NPC1 prom act: inactive

How did Cc1ccc(-c2cc(C(=O)Nc3nn[nH]n3)c3ccccc3n2)cc1 do in these assays?
FLuc counter: 3.8µM; Rab9 prom act: inactive; ELG1 DNA repair: inactive; ELG1 genotox: inactive; SMN2 splice up: inactive; NPC1 prom act: inactive

What do the screens show for `COC(=O)c1cc(C(=O)Nc2nc3ccccc3[nH]2)cc([N+](=O)[O-])c1`?
FLuc counter: 4.8µM; Rab9 prom act: inactive; ELG1 DNA repair: inactive; ELG1 genotox: inactive; NPC1 prom act: inactive

How did OCCN(CO)CO do in these assays?
SMN2 splice up: inactive[9.22 µM]

How did Cc1cc(C(=O)CN2C(=O)CCC2=O)c(C)n1Cc1ccccc1 do in these assays?
FLuc counter: inconclusive; Rab9 prom act: inactive; ELG1 DNA repair: inconclusive; ELG1 genotox: inconclusive; SMN2 splice up: inactive; NPC1 prom act: inactive

What do the screens show for `CC(=O)c1ccc(S(=O)(=O)Nc2cccc(-c3ccc(N4CCCCC4)nn3)c2)cc1`?
FLuc counter: 1.5µM

Results for Oc1ccc(Cl)cc1CNCc1ccc(C(F)(F)F)cc1 ?
FLuc counter: inactive; Rab9 prom act: inactive; ELG1 DNA repair: inactive; ELG1 genotox: inactive; NPC1 prom act: inactive

What do the screens show for `COc1ccc(C(=O)OCC(=O)c2c[nH]c3ccccc23)c(OC)c1`?
ELG1 DNA repair: inconclusive; ELG1 genotox: inactive

Results for COc1cccc(-c2nc(S(=O)(=O)c3ccccc3)c(N3CCCCC3)o2)c1 ?
FLuc counter: inactive; SMN2 splice up: inactive

Results for Cc1ccc2oc(=O)c(/C=C(\O)c3ccccc3)nc2c1 ?
FLuc counter: inconclusive; Rab9 prom act: inactive; ELG1 DNA repair: inactive; ELG1 genotox: inactive; SMN2 splice up: inactive; NPC1 prom act: inactive

How did Cc1ccc(C(=O)OCC(=O)c2c[nH]c3ccccc23)cc1S(=O)(=O)N1CCCCC1 do in these assays?
FLuc counter: inconclusive; Rab9 prom act: inactive; ELG1 DNA repair: 26µM; ELG1 genotox: inactive; SMN2 splice up: inactive; NPC1 prom act: inactive

How did COc1ccc(C(=O)Nc2ccccc2C(=O)Nc2ccccc2C(=O)O)cc1 do in these assays?
FLuc counter: 0.477µM; Rab9 prom act: 2.82µM; ELG1 DNA repair: inactive; ELG1 genotox: inactive; NPC1 prom act: 3.16µM

What do the screens show for `CCNC(=O)COC(=O)c1cc(C)n(-c2ccccc2)c1C`?
FLuc counter: inconclusive; Rab9 prom act: inconclusive; ELG1 DNA repair: inactive; ELG1 genotox: inconclusive; SMN2 splice up: inactive; NPC1 prom act: inactive

How did CCCCn1c(N)c(N(CC(C)C)C(=O)c2ccc(S(=O)(=O)N3CCCCC3)cc2)c(=O)[nH]c1=O do in these assays?
FLuc counter: inactive; Rab9 prom act: inactive; ELG1 DNA repair: inactive; ELG1 genotox: inactive; NPC1 prom act: inactive

Results for O=C(c1ccco1)N1CCn2c1nc1ccccc12 ?
FLuc counter: inconclusive; Rab9 prom act: inconclusive; ELG1 DNA repair: inconclusive; ELG1 genotox: inconclusive; SMN2 splice up: 11.2µM; NPC1 prom act: inconclusive

What do the screens show for `Clc1ccc(Cn2c(/C=C/c3ccco3)nc3ccccc32)cc1`?
FLuc counter: 11µM; Rab9 prom act: 3.5µM; ELG1 DNA repair: inconclusive; ELG1 genotox: inactive; SMN2 splice up: inactive; NPC1 prom act: inconclusive

What do the screens show for `CNc1c([N+](=O)[O-])cnn1-c1ccc(Cl)cc1Cl`?
FLuc counter: inactive; Rab9 prom act: inactive; ELG1 DNA repair: inactive; ELG1 genotox: inactive; SMN2 splice up: inactive; NPC1 prom act: inactive

Results for Cc1ccc2c(c1C)NC(=O)C21N2CCCC2C(C(=O)c2ccc3ccccc3c2)C12C(=O)Nc1ccccc12 (stereo not given) ?
FLuc counter: 9.5µM; Rab9 prom act: inactive; ELG1 DNA repair: inactive; ELG1 genotox: inactive; NPC1 prom act: inactive

Results for Cc1cc(=O)[nH]c(N/N=C/C=C/c2ccccc2)n1 ?
FLuc counter: inactive; Rab9 prom act: inactive; ELG1 DNA repair: inactive; ELG1 genotox: inactive; SMN2 splice up: inactive; NPC1 prom act: inactive

How did Cc1ccc(CCNC(=O)c2oc(=O)c3ccccc3c2-c2ccc(C)cc2)cc1 do in these assays?
FLuc counter: inactive; SMN2 splice up: inactive

Results for CCN(CC)c1nc2ccccc2n(Cc2cccc(OC)c2)c1=O ?
FLuc counter: inactive; Rab9 prom act: inactive; ELG1 DNA repair: inactive; ELG1 genotox: inactive; NPC1 prom act: inactive

What do the screens show for `CNC(=O)c1c(NC(=O)C2=COCCO2)sc(C)c1C`?
FLuc counter: inactive; Rab9 prom act: inactive; ELG1 DNA repair: inactive; ELG1 genotox: inactive; NPC1 prom act: inactive

Results for COc1ccc(OC)c(NC(=O)CCCc2nnc3n(C(C)C)c(=O)c4sccc4n23)c1 ?
FLuc counter: inactive

What do the screens show for `CC(C)CNS(=O)(=O)c1ccc(S(=O)(=O)N2CCN(C3CCCC3)CC2)cc1`?
FLuc counter: inactive; Rab9 prom act: inactive; ELG1 DNA repair: inactive; ELG1 genotox: inactive; NPC1 prom act: inactive

What do the screens show for `O=C(NCCN1CCCCC1)c1ccc(Cn2c(SCc3ccccc3)nc3cccnc32)cc1`?
FLuc counter: 12µM; SMN2 splice up: inactive

What do the screens show for `Cc1cc(N=Nc2ccc(Cl)cc2)cc(CN2CCOCC2)c1O`?
FLuc counter: 17µM; Rab9 prom act: inactive; ELG1 DNA repair: inactive; ELG1 genotox: inactive; NPC1 prom act: inactive

Results for O=c1oc2cc(O[C@@H]3OC[C@@H](O)[C@H](O)[C@H]3O)ccc2c2ccccc12 ?
FLuc counter: inconclusive; Rab9 prom act: inactive; ELG1 DNA repair: inactive; ELG1 genotox: inactive; NPC1 prom act: inactive

How did Cc1ccc(NC(=O)CCC(=O)N/N=C/c2ccc(O)cc2)cc1 do in these assays?
FLuc counter: inactive; Rab9 prom act: inactive; ELG1 DNA repair: inconclusive; ELG1 genotox: inactive; NPC1 prom act: inactive
